Structures can show the parent of a compound that is named as a salt. ± gives the standard deviation of the averaged measurements.
Key:
Settings in all cases: concentration: 10 µM; 24 h
HCC1569 [1] = assay: cell number relative to DMSO (% of DMSO); higher = more cells (less growth inhibition / toxicity)
Procedure, shortened: (§1)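 Compounds were applied at 10 µM for 24 h at 37 °C, in triplicate, to HCC1569 and TDF cells. The cells were then fixed and stained for H1.0, and nuclei were counterstained with DAPI. Nuclear H1.0 intensity or cell number is reported relative to the plate control as a percent, taking the median of replicates. Smoothing for positional effects was applied to HCC1569 values only.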

TDF [2] = assay: as above
Procedure, shortened: as §1

TDF [3] = assay: H1.0 immunofluorescence intensity relative to DMSO (% of DMSO); higher = stronger H1.0 induction, active = 120 or more
Procedure, shortened: as §1

HCC1569 [4] = assay: H1.0 immunofluorescence intensity relative to DMSO (% of DMSO); higher = stronger H1.0 induction, active = 140 or more
Procedure, shortened: as §1
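For H1.0 immunofluorescence intensity relative to DMSO in this document: TDF is a line of transformed human dermal fibroblasts of mesenchymal origin.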
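For cell number relative to DMSO in this document: TDF denotes transformed human dermal fibroblasts of mesenchymal origin.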

SMILES | cell number (HCC1569 [1]) | cell number (TDF [2]) | H1.0 immunofluorescence intensity (TDF [3]) | H1.0 immunofluorescence intensity (HCC1569 [4])
C=CCc1ccc(O)c(OC)c1 [Eugenol] | 103 | 114 | 89.5 (inactive) | 95.1 (inactive)
Cc1cccc(C(=O)NCN2CCN(c3ccccc3C#N)CC2)c1.O=C(O)C=CC(=O)O [PD 168,077 maleate] | 105 | 107 | 97.3 (inactive) | 99.3 (inactive)
CCCCCC=CCC=CCC=CC=CC(O)CCCC(=O)O (stereo unspecified) | 97 | 103 | 104 (inactive) | 105 (inactive)
O=C1C=C(CO)OCC1=O [5-hydroxy-2-(hydroxymethyl)-4H-pyran-4-one] | 105 | 94.6 | 92.9 (inactive) | 92 (inactive)
COc1ccccc1N1CCN(CCN(C(=O)c2ccc(I)cc2)c2ccccn2)CC1.Cl [p-MPPI hydrochloride] | 97.4 | 96.3 | 96.6 (inactive) | 93.4 (inactive)
O=c1[nH]c(=O)c2nc3ccccc3nc2[nH]1 [Alloxazine] | 101 | 91.6 | 101 (inactive) | 92.1 (inactive)
CN(C)C(N)=NCCCC(N)C(=O)O.Cl (stereo unspecified) [N^G,N^G-Dimethylarginine hydrochloride] | 104 | 96.5 | 91.6 (inactive) | 94.5 (inactive)
COc1ccccc1N1CCN(CCN(C(=O)C2CCCCC2)c2ccccn2)CC1.O=C(O)C=CC(=O)O | 104 | 102 | 101 (inactive) | 100 (inactive)
CC1=NC(=NNc2ccc(C(=O)[O-])cc2)C(COP(=O)([O-])[O-])=C(C=O)C1=O.[Na+].[Na+].[Na+] | 101 | 103 | 93.5 (inactive) | 103 (inactive)
CN(C)c1ccc(C2Nc3ccc4ccccc4c3C3=C2C(=O)CC(C)(C)C3)cc1Br (stereo unspecified) | 91.7 | 79.3 | 113 (inactive) | 130 (inactive)
NCC1OC(OC2C(N)CC(N)C(OC3OC(CO)C(O)C(N)C3O)C2O)C(N)CC1O (stereo unspecified) [Tobramycin (free base)] | 103 | 102 | 107 (inactive) | 106 (inactive)
CS(=O)(=O)O.C[C@H](NCc1ccc(OCc2cccc(F)c2)cc1)C(N)=O | 99.7 | 102 | 97.6 (inactive) | 98.6 (inactive)
Cl.Cl.NCCc1cnc[nH]1 [Histamine dihydrochloride] | 99.6 | 105 | 92.1 (inactive) | 86.6 (inactive)
C=CC1CN2CCC1CC2C(O)c1ccnc2ccc(OC)cc12.Cl.O (stereo unspecified) | 99.6 | 90.1 | 96.8 (inactive) | 95 (inactive)
CC(N)(Cc1ccc(O)c(O)c1)C(=O)O (racemic) | 101 | 101 | 90.9 (inactive) | 98.2 (inactive)
NS(=O)(=O)c1ccc(-n2nc(C(F)(F)F)cc2-c2ccc(Cl)cc2)cc1 | 90.5 | 104 | 90.5 (inactive) | 90.7 (inactive)
O=c1[nH]c2ccccc2n1CCN1CCN(c2cccc(C(F)(F)F)c2)CC1 | 103 | 111 | 95.8 (inactive) | 101 (inactive)
CCC(=O)Nc1ccc2ncnc(Nc3cccc(Br)c3)c2c1 | 89.4 | 105 | 93.1 (inactive) | 128 (inactive)
Cc1[nH]c2ccccc2c1C1=C(NCCc2ccc(F)cc2)C(=O)N(C)C1=O | 82.4 | 59 | 137 (active) | 113 (inactive)
COc1cc2c(cc1OC)-c1cc3ccc(OC)c(OC)c3c[n+]1CC2.[Cl-] [Palmatine chloride] | 100 | 108 | 96.1 (inactive) | 88.6 (inactive)
Cc1cccc(-c2nn(C(=S)Nc3ccccc3)cc2-c2ccnc3ccccc23)n1 | 98.7 | 97.7 | 82.2 (inactive) | 134 (inactive)
C=CCCCCCCCCC(=O)O [10-Undecenoic acid] | 102 | 103 | 104 (inactive) | 105 (inactive)
Cn1cnc2cc3c(Nc4cccc(Br)c4)ncnc3cc21 | 92.4 | 114 | 79.6 (inactive) | 117 (inactive)
CC(=O)Nc1ccc(CC(=O)O)cc1 [Actarit] | 100 | 103 | 97.2 (inactive) | 96.5 (inactive)
C[C@H](CCC(=O)O)[C@H]1CC[C@H]2[C@@H]3C[C@H](O)[C@@H]4C[C@H](O)CC[C@]4(C)[C@H]3CC[C@]12C [(3alpha,5beta,6alpha)-3,6-dihydroxycholan-24-oic acid] | 101 | 98.6 | 97.3 (inactive) | 106 (inactive)
NS(=O)(=O)Cc1noc2ccccc12 [Zonisamide] | 101 | 94.5 | 96 (inactive) | 90.5 (inactive)
NCC(O)c1ccc(O)c(O)c1.O=C(O)C(O)C(O)C(=O)O (stereo not drawn) [Norepinephrine-(+)-tartrate L (-)] | 100 | 99.2 | 91.4 (inactive) | 105 (inactive)

SMILES | cell number (HCC1569 [1]) | cell number (TDF [2]) | H1.0 immunofluorescence intensity (TDF [3]) | H1.0 immunofluorescence intensity (HCC1569 [4])
CCn1cc(C(=O)O)c(=O)c2cc(F)c(N3CCNC(C)C3)c(F)c21 (stereo unspecified) [Lomefloxacin] | 101 | 90.9 | 95.3 (inactive) | 100 (inactive)
O=C(O)C(=S)Cc1ccc(I)cc1 [(2Z)-3-(4-iodophenyl)-2-sulfanyl-2-propenoic acid] | 106 | 104 | 95.6 (inactive) | 94.8 (inactive)
CCN1CCN(C(=O)NC(C(=O)NC2C(=O)N3C(C(=O)O)=C(CSc4nnnn4C)CSC23)c2ccc(O)cc2)C(=O)C1=O (stereo unspecified) [Cefoperazone acid] | 100 | 103 | 91.9 (inactive) | 102 (inactive)
Cc1cc(C(C)Nc2ccccc2)c2nc(N3CCOCC3)cc(=O)n2c1 (stereo unspecified) | 80.7 | 109 | 92.5 (inactive) | 136 (inactive)
COc1cc(C2Oc3cc(C4Oc5cc(O)cc(O)c5C(=O)C4O)ccc3OC2CO)ccc1O (stereo unspecified) [Silybine] | 100 | 103 | 95.9 (inactive) | 90.2 (inactive)
COc1ccc(S(=O)(=O)N(CCO)c2ccccc2CN(C)CC=Cc2ccc(Cl)cc2)cc1 | 74.4 | 86.7 | 103 (inactive) | 183 (active)
CC(C(O)c1ccc(O)cc1)N1CCC(Cc2ccccc2)CC1 (stereo unspecified) [Ifenprodil tartrate] | 104 | 102 | 94.5 (inactive) | 98.5 (inactive)
Br.CN=c1nc(-c2ccccc2)n(-c2ccccc2)s1 | 97.5 | 107 | 90.9 (inactive) | 111 (inactive)
COCCCCC(=NOCCN)c1ccc(C(F)(F)F)cc1.O=C(O)C=CC(=O)O [Fluvoxamine maleate] | 98.6 | 97.1 | 95.3 (inactive) | 92.4 (inactive)
CCC1=CC2CN(C1)Cc1c([nH]c3ccccc13)C(C(=O)OC)(c1cc3c(cc1OC)N(C)C1C(O)(C(=O)OC)C(OC(C)=O)C4(CC)C=CCN5CCC31C54)C2 (stereo unspecified) [Vinorelbine] | 56.9 ± 1.3 | 9.75 ± 0.33 | 167 (active) | 153 (active)
O=C1NC(=O)c2cc(Nc3ccc(F)cc3)c(Nc3ccc(F)cc3)cc21 | 93.4 | 110 | 93.4 (inactive) | 133 (inactive)
CCC(C)C(=O)OC1CC(O)C=C2C=CC(C)C(CCC3CC(O)CC(=O)O3)C21 (stereo unspecified) [Pravastatin Lactone] | 101 | 109 | 91.6 (inactive) | 110 (inactive)
CC1C2CCC3C4CC=C5CC(N(C)C)CCC5(C)C4CCC32CN1C (stereo unspecified) [Conessine] | 103 | 104 | 109 (inactive) | 113 (inactive)
CC1=C(C(=O)O)N2C(=O)C(NC(=O)C(N)C3=CCC=CC3)C2SC1 (stereo unspecified) [Cephadrine] | 100 | 101 | 96.3 (inactive) | 88 (inactive)
COc1cc(Cc2cnc(N)nc2N)cc(OC)c1OC [Trimethoprim] | 99 ± 1.6 | 95.9 ± 2.8 | 106 (inactive) | 107 (inactive)
Oc1cc2c(c(Cl)c1O)CCNCC2c1ccccc1 (stereo unspecified) | 99.5 | 87.8 | 85.5 (inactive) | 105 (inactive)
CCOc1cc2ncc(C#N)c(Nc3ccc(F)c(Cl)c3)c2cc1NC(=O)/C=C/CN(C)C | 43.6 | 10 | 177 (active) | 84.6 (inactive)
Cl.Fc1cccc(CN(C2=NCCN2)c2c(Cl)cccc2Cl)c1 [IMID-4F hydrochloride] | 99.4 | 99.7 | 102 (inactive) | 134 (inactive)
O=c1onc2n1-c1cc(Br)ccc1OC2 | 97.4 | 104 | 94 (inactive) | 96 (inactive)
CCCCCCCCCC(=O)O [Decanoic acid] | 105 | 95.3 | 100 (inactive) | 103 (inactive)
CC(C)(Sc1ccc(CCN(CCCCC2CCCCC2)C(=O)NC2CCCCC2)cc1)C(=O)O | 101 | 107 | 95.7 (inactive) | 87.6 (inactive)
Cl.OC(CN1CCN(c2cccc(Cl)c2)CC1)C(c1ccccc1)c1ccccc1 (stereo unspecified) | 102 | 111 | 94.8 (inactive) | 88.3 (inactive)
CCOC(=O)c1cnc2c(cnn2CC)c1NN=C(C)C [Etazolate] | 102 | 108 | 95.6 (inactive) | 103 (inactive)
CC1(C)CCC=[N+]1[O-] [5,5-Dimethyl-1-pyrroline-N-oxide] | 100 | 105 | 94.2 (inactive) | 99.5 (inactive)
O=C(O)CCC(=O)c1ccc(-c2ccccc2)cc1 [Fenbufen] | 101 | 103 | 92.2 (inactive) | 119 (inactive)
CN1CCN(CC(=O)N2c3ccccc3C(=O)Nc3cccnc32)CC1.Cl.Cl [Pirenzepine.2HCl] | 101 | 106 | 90.5 (inactive) | 106 (inactive)
O=C1CCC(N2C(=O)c3ccccc3C2=O)C(=O)N1 (racemic) | 103 | 108 | 99.5 (inactive) | 99.3 (inactive)
